Screening results (PubChem BioAssay)
DT40 TDP1 CPT = DT40-hTDP1 cell growth loss with CPT; chicken DT40 Tdp1-/-;hTDP1 cells + 20 nM CPT, ATP luminescence, 48 h; Potency, µM (series often up to 46.2 µM), most hits filed as inhibitors; AID 686979; 420,000 compounds, 12% hits; also: nearly all actives have a fitted effect of over 55% in size
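Chicken DT40 Tdp1-/- cells stably complemented with human TDP1 were seeded at 400 cells/well in medium containing 20 nM camptothecin, exposed to pin-transferred compounds, and grown at 37 °C for at least 48 hr. Viability was read as ATP luminescence.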
HT1080-NT tox = kills 2HG-producing HT-1080-NT fibrosarcoma cells; HT-1080-NT fibrosarcoma viability, CellTiter-Glo ATP luminescence, 48 h; Potency, µM (top dose mostly 46.1 µM), actives largely listed as cytotoxic; 360,000 compounds, 1.6% hits; AID 686970;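 also: NT is the 2HG producing partner of a matched IDH1 knockdown line; nearly all actives have a fitted effect of over 55% in size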
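Luminescent CellTiter-Glo readout after 48 hours of compound exposure at 37 degrees C defined viability of HT-1080-NT cells. Activity was normalized to DMSO wells and cell-free media wells; concentration-response curves were fitted and assigned curve classes.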
uPA surface inh = blocks generation of uPA at the cell surface | cell surface uPA generation assay, qHTS | Potency, µM (doses to about 38.3 µM), actives largely listed as inhibitors | 330,000 compounds, 0.31% hits | AID 540303; active = well fitted inhibition curve with a large enough effect; inconclusive = small, poorly fitted or top-dose-only effect; inactive = no such curve, though single readings can be large or run the other way; tested in mouse RAW 264.7 cells; also: nearly all actives have a fitted effect of over 55% in size
HT1080 IDH1KD tx = kills HT-1080 cells with IDH1 knockdown; Potency, µM (titrated, usually from 46.1 µM), actives largely listed as cytotoxic; HT-1080 IDH1 knockdown viability, ATP luminescence, 48 h; AID 686971; 360,000 compounds, 2% hits
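Cytotoxicity counter-line: IDH1KD HT-1080, 48 h, CellTiter-Glo. Curves classed by r2, magnitude and activity.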
DT40 TDP1 no CPT = qHTS for Inhibitors of human tyrosyl-DNA phosphodiesterase 1 (TDP1): qHTS in cells in absence of CPT; DT40 Tdp1-/- hTDP1 cells, no CPT, ATP luminescence, 48 h; Potency, µM (highest dose often 46.2 µM), actives largely listed as inhibitors; 420,000 compounds, 15% hits; also: nearly all actives have a fitted effect of over 55% in size
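Growth of hTDP1-complemented DT40 Tdp1-knockout cells is measured by ATP luminescence after at least 48 hr compound exposure at 37 °C, with DMSO substituting for the 20 nM CPT used in the parallel screen.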
IL1B secr inh = blocks inflammasome-driven IL-1 beta release. THP-1 LPS/ATP IL-1B secretion, AlphaLISA, 16 h; active compounds read low. 360,000 compounds, 4.7% hits. activity change, % at 57.5 µM; in the data active = activity change below about -50%; inconclusive = mostly about -30% to -49%
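Secreted IL-1B measured by AlphaLISA bead assay after 16 h compound exposure of THP-1 cells; compounds (final up to 57.5 uM) added 1 h before LPS (250 ng/mL) and ATP (1.25 mM) stimulation; lower signal means less secretion.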
Hits are given with their value; n = inactive; u = inconclusive; x = no result given; ! = not active in a repeat; [ ] = another dose, or the depositor's remark. Compounds with a hit are over-represented: about 19% of the library has one in this group of screens. Unless noted, calls follow the shape of the dose curve; as a rule, active = well fitted curve in the direction sought with a large enough effect; inconclusive = small, poorly fitted or top-dose-only effect, or another doubt; inactive = no such curve, though single readings can be large; an effect the other way counts as inactive or inconclusive.

SMILES | DT40 TDP1 CPT | HT1080-NT tox | uPA surface inh | HT1080 IDH1KD tx | DT40 TDP1 no CPT | IL1B secr inh
O=C1CC(N2CCN(Cc3ccc4c(c3)OCO4)CC2)C(=O)N1CCc1ccccc1 (stereo not drawn) | 13µM | n | x | n | u | n
O=C(CSc1nnc2ccccn12)NNC(=O)c1cccc([N+](=O)[O-])c1 | n | n | n | n | n | n
Cc1ccccc1CNC(=O)CN1C(=O)C2CCCCN2c2ccc(C(=O)N3CCCC3)cc21 (stereo not drawn) | n | x | x | x | n | x
Cc1ccsc1-c1nc(-c2ccccc2)c(-c2ccccc2)[nH]1 | u | n | n | n | u | n
Clc1ccc2c(c1)C1OCCC1C(c1ccco1)N2 (stereo not drawn) | u | n | n | n | u | -74
CCCCn1c(N)c(N(CC(C)C)C(=O)CSc2nnc(C)n2-c2ccccc2)c(=O)[nH]c1=O | n | n | n | n | n | n
COc1ccc(NC(=O)c2csc(Cc3ccc(Cl)cc3)n2)cc1 | n | n | n | n | n | n
CCC1COCCS(=O)(=O)N1Cc1cccc(Cl)c1 (stereo not drawn) | u | n | n | n | u | n
O=C(COC(=O)CCS(=O)(=O)c1ccccc1)Nc1cc(S(=O)(=O)N2CCCCC2)ccc1Cl | n | n | n | n | n | n
COc1cc(NC(=O)Cn2c(=O)ccc3cc(S(=O)(=O)N4CCCC4)ccc32)cc(OC)c1 | u | x | x | x | 15µM | x
CCOP(=O)(OCC)C(Nc1ccc(F)cc1)c1ccccc1 (stereo not drawn) | n | n | n | n | n | n
COc1ccccc1NC(=O)CSc1ccc(-c2ccccn2)nn1 | u | n | n | u | u | n
Cc1noc(-c2ccc(N(C)Cc3ccccc3)c([N+](=O)[O-])c2)n1 | 20.6µM | x | x | x | 16.4µM | x
COc1ccc(-c2cn3c(n2)sc2cc(C(=O)Nc4cc(OC)cc(OC)c4)ccc23)cc1 | n | x | x | x | n | x
O=C(Nc1cccc2ccccc12)c1ccc([N+](=O)[O-])s1 | 14.6µM | u | 11.2µM | u | 10.3µM | n
COc1ccc(CC2CC(=O)N(c3ccc(C)cc3)C2=O)cc1 (stereo not drawn) | n | n | n | n | n | n
CCN1CCCC1CNC(=O)c1cnn(-c2ncc3c(n2)-c2ccc(OC)cc2CC3)c1C1CC1 (stereo not drawn) | n[9.04 µM] | x | x | x | n | x
Cc1cc(Cl)ccc1C(O)c1ncc(-c2ccccc2C(F)(F)F)[nH]1 (stereo not drawn) | 26µM | u | x | u | 15µM | n
COC(=O)c1cc(S(=O)(=O)Nc2cccc(-c3cnco3)c2)oc1C | n | n | n | n | n | n
CC(=O)Nc1cccc(-c2csc(Nc3ccc(Cl)cn3)n2)c1 | 23µM | n | n | n | u | n
O=C(N/N=C/c1cc([N+](=O)[O-])ccc1O)c1cc(-c2ccccc2)nc2ccccc12 | 5.8µM | u | n | 4.11µM | 5.8µM | n
O=C1CCC(=O)N1CO | n | x | x | x | n | x
C[C@H](NC(=O)C1CC(=O)N(c2ccc3c(c2)OCCO3)C1)C(=O)N1CCCCC1 (stereo partly drawn) | n | n | n | n | n | n
CCOC(=O)CCCC(=O)N1CCOCCOCCOCC1 | n | n | n | n | n | n
CCc1ccc(NC(=O)Cn2c(=O)oc3cc(S(=O)(=O)N4CCCCCC4)ccc32)cc1 | 12µM | x | x | x | 9.2µM | x
SMILES | DT40 TDP1 CPT | HT1080-NT tox | uPA surface inh | HT1080 IDH1KD tx | DT40 TDP1 no CPT | IL1B secr inh
CC(=O)Oc1c(C)c2c3c(c1OC(C)=O)[C@@H](C)CC[C@@H]3[C@@H](C)C[C@H]2C=C(C)C | u | n | n | n | u | n
O=C(CNC(=O)c1cccc(F)c1)OCCOc1cccc(Cl)c1 | n | n | n | n | n | n
COc1cccc(NC(=S)NC2CC(C)CC(C)(C)C2)c1 (stereo not drawn) | 20.6µM | n | x | n | 23.1µM | n
O=C(CCNC(=O)c1ccc(Br)cc1)NNC(=O)c1ccccc1O | u | n | n | u | 23.1µM | n
S=C(Nc1ccccc1)Nc1ccc(OCc2ccc(Cl)cc2Cl)cc1 | 18µM | n | n | n | u | n
CCN(CC1COc2ccccc2O1)C(=S)Nc1ccccc1 (stereo not drawn) | u | n | x | n | 2.8µM | n
CCN(CC)S(=O)(=O)c1ccc(NC(=O)c2cccs2)cc1 | n | n | n | n | u | -52
Cc1c(NC(=O)c2cccc(-c3cc4ccccc4oc3=O)c2)cccc1-c1nc2ncccc2o1 | 26µM | n | n | n | 21µM | n
Cc1nn(-c2ccccc2)c2nc(N)c(C#N)c(-c3ccc(F)cc3)c12 | 18µM | n | n | n | 26µM | u
CCOC(=O)N1CCN(C(=O)c2ccc3[nH]c(C)c(C)c3c2)CC1 | n | n | n | n | n | n
COC(=O)C1=C(C(=O)OC)SC(=C2C(=S)C(C)(C)N(C(=O)CC(C)C)c3ccccc32)S1 | 26µM | n | x | n | u | u
Cc1nn(C)c2c1c(C(F)(F)F)cc(=O)n2Cc1cccc(Br)c1 | n | x | x | x | n | x
CC(C)C[C@@H](CN1CCCC1CN1C(=S)NC[C@@H]1Cc1ccc(O)cc1)N1C[C@H](Cc2ccc(O)cc2)N(CCc2ccccc2)C1=S (stereo partly drawn) | 13µM | u | n | u | 7.3µM | n
CC(C(=O)NCc1ccc(F)cc1)n1ccc2cc(S(=O)(=O)N3CCCC3)ccc21 (stereo not drawn) | u | n | n | n | u | n
CCC(=O)c1ccc(N2CCOCC2)c(F)c1 | n | n | n | n | n | n
Cc1ccc2oc(-c3ccc(Cl)c(NC(=O)c4ccc(OC(C)C)cc4)c3)nc2c1 | n | x | x | x | n | x
CCc1ccc(NC(=O)CSc2nc3c(sc4ccccc43)c(=O)n2CCN(CC)CC)cc1 | 15µM | x | x | x | 9.2µM | x
COc1ccc(CNC(=O)C2CCCN2CCc2ccccc2)cc1OC (stereo not drawn) | u | n | n | n | u | u
CCCCc1ccc(S(=O)(=O)NC(=O)C2(C)CCN2C(=O)CCc2cccs2)cc1 (stereo not drawn) | n | n | x | n | n | n
Cc1ccc(CNC(=O)CN2N=C(c3ccccc3)CCC2=O)cc1 | n | x | x | x | n | x
COc1cc2oc(=O)cc(-c3ccc(-c4ccc(C#N)cc4)cc3)c2c(OC)c1OC | 7.31µM | n | n | n | 8.2µM | n
